# NS1 inh – blocks influenza NS1 protein function; Potency, µM (titrated, usually from 46.1 µM), inactives show at the top dose activity, positive = more growth; actives 0.4% (n = 270,000); calls by dose curve; also: potency is read from the fitted curve at half-maximal effect; actives are rising curves; nearly all actives have a fitted effect of over 50% in size
#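 OD600 was taken as the measure of yeast growth restored by compound in an NS1-expressing S. cerevisiae strain. Cells had been washed out of glucose medium and diluted 1:100 into galactose -URA medium, pH 6.0.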
# Shiga inhibitor – blocks Shiga toxin action in Vero cells | Vero cells, Shiga toxin protein synthesis inhibition reporter | inhibition, % at 38.7 µM | actives 9.2% (n = 290,000) | AID 2315; in the data active = inhibition mostly above about 28%, no sharp cut-off; inactive = mostly below about 43%; also: 0% is about no effect
# Cycloheximide cs – counter-screen for Shiga toxin inhibitors: cycloheximide protein synthesis inhibition; max response, %; AID 2314; actives 12% (n = 300,000); cell reporter, cycloheximide protein synthesis inhibition counterscreen; in the data active = max response mostly above about 13%, no sharp cut-off; inactive = mostly below about 14%; also: read at 38.3 µM for the half of the compounds with a filed dose; 0% is about no effect
# SARS PLP yeast – SARS-CoV PLP inhibition in yeast; S. cerevisiae expressing SARS-CoV PLpro, growth rescue; Potency, µM (series often up to 32.9 µM), for the others: at the highest dose activity, positive = growth rescue, most hits filed as activators; actives 0.19% (n = 330,000); AID 485353; calls by dose curve; also: potency is read from the fitted curve at half-maximal effect; 0% is about no effect; nearly all actives have a fitted effect of over 55% in size
# Pf growth 96h – P. falciparum growth inhibition at 96 hours. P. falciparum luciferase reporter growth, 96 h. Potency, µM (titrated, usually from 28.7 µM), inactives show top-dose activity change, negative = inhibition, hits mostly inhibitors. actives 6.9% (n = 320,000). AID 504834; also: potency is read from the fitted curve at half-maximal effect; % is scaled to controls: 0 for no effect and ±100 for the full control effect
#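 Parasite growth measured via integrated firefly luciferase reporter in P. falciparum. Infected erythrocytes at 2% hematocrit, 0.05% parasitemia final were treated 96 hours at 37 C under 5% CO2, and luminescence was read.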
# Pf growth 48h – inhibits P. falciparum growth in the first generation, 48 h; P. falciparum luciferase growth in erythrocytes, 48 h; Potency, µM (highest dose often 28.7 µM), for inactives: at the top dose activity change, negative = inhibition, usual class: inhibitors; actives 5.9% (n = 310,000); also: potency is read from the fitted curve at half-maximal effect; % is scaled to controls: 0 for no effect and ±100 for the full control effect
#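 Luciferase-expressing parasites in RBCs, 2% Hct / 0.1% parasitemia final; RPMI 1640 + 0.5% Albumax; 37 C, 5% CO2, one generation; luminescence read-out, lower signal = inhibition.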
# * = called active by the depositor; ? = inconclusive; / = no result given; + = active, no number. Compounds with a hit are over-represented: about 21% of the library has one in this group of screens. Unless noted, calls follow the shape of the dose curve; as a rule, active = well fitted inhibition curve with a large enough effect; inconclusive = small, poorly fitted or top-dose-only effect, or another doubt; inactive = no such curve, though single readings can be large or run the other way.
SMILES,NS1 inh,Shiga inhibitor,Cycloheximide cs,SARS PLP yeast,Pf growth 96h,Pf growth 48h
CCN(CC)CC#CCC(C)(c1ccccc1)c1ccccc1,-31%,-13,1,-5%,6.6µM*,12µM*
Cc1ccc(CNc2cnn(C34CC5CC(CC(C5)C3)C4)c(=O)c2Cl)cc1,8%,2,1,-15%,?,4%
Cc1nc2sc(-c3ccccc3)nn2c(=O)c1Br,-23%,94*,56*,-8%,-15%,113%
Cc1cc(C)c(C(=O)COC(=O)c2cccnc2Cl)c(C)c1,/,90*,56*,-1%,9%,-20%
CNC(=S)N1CCN(c2nc(-c3ccc(Cl)cc3)cs2)CC1,15%,21,16*,-3%,7.4µM*,?
O=c1[nH]c(SCc2ccc(Cl)cc2)nc2ccsc12,/,62*,44*,0%,227%,490%
COC(=O)CN(C)C(=O)c1ccc(OC)c(OC2CCN(C(C)C)CC2)c1,9%,30*,24*,0%,?,0%
COc1ccccc1NC(=O)CSc1nccn1Cc1ccccc1,-36%,9,8,0%,1%,?
CSc1sccc1/C=N/NC(=O)c1ccncc1,0%,+,17,1%,-17%,27%
CCc1ccc(NC(=O)CCc2c(C)nn(-c3ccc(N4CCOCC4)nn3)c2C)cc1,-10%,45*,42*,-17%,?,13%
Cc1cnc(NC(=O)CSc2nnc(C)n2N)s1,21%,11,-2,9%,11%,15%
Cc1ccnc(NS(=O)(=O)c2ccc(NC(=O)c3ccc4c(c3)OCCO4)cc2)n1,0%,-3,6,1%,17%,18%
CCOc1ccc(CCNC(=O)C(C)N2C(=O)CC(C)(C)Sc3ccccc32)cc1 (stereo unspecified),-6%,-14,-6,-2%,59%,?
O=C(O)CCN1C(=O)c2ccc(NC(=O)COc3ccccc3)cc2C1=O,-4%,1,1,0%,9%,43%
C=CCOc1c(Br)cc(CNc2ccc(NC(=O)C(C)C)c(OC)c2)cc1OC,20%,-4,-1,-4%,8.3µM*,?
CC(=O)c1ccc(NC(=O)COC(=O)c2ccccc2N=Nc2ccc(N(C)C)cc2)cc1,9%,99*,49*,3%,?,?
CCOC(=O)Cc1csc(NC(=O)c2c(-c3c(Cl)cccc3Cl)noc2C)n1,?,-20,-3,-8%,?,?
CCC1=C(OC(=O)N(CC)CC)N2C(=O)OC(=NCCc3c[nH]c4ccccc34)[C@]2(Cc2ccccc2)[C@H]2C1=CC[C@H]1C(=O)N(C)C(=O)[C@H]12,-17%,9,-6,3%,12µM*,10µM*
COc1cccc2cc(C(=O)CS(=O)(=O)c3ccc(C)cc3)c(=O)oc12,6%,19,-3,-1%,4.7µM*,4%
CCCN(CC(=O)Nc1ccccc1OC)C(=O)c1cc(S(=O)(=O)NCc2ccccc2)ccc1C,-5%,-5,-3,1%,?,?
COc1ccccc1NC(=O)COC(=O)c1cc(C)oc1C,/,/,/,-5%,/,/
CCOC(=O)c1nnn(-c2nonc2N)c1-c1cccs1,-12%,12,8,-8%,-3%,-14%
CN(C)C(C)(C)/C=C/C(O)(c1ccccc1)c1ccccc1,4%,-20,1,-1%,3%,-2%
Cc1cc(C(=O)N/N=C/c2cccnc2)c(C)o1,4%,8,16*,-2%,-16%,39%
[N-]=[N+]=NC(c1ccccc1)c1nc2ccccc2[nH]c1=O (stereo unspecified),?,28,27*,0%,4%,-16%
O=C(C1CCN(S(=O)(=O)c2ccccc2)CC1)N(CCc1ccccc1)Cc1ccco1,-7%,14,0,0%,29%,13µM*
CCOc1ccc(NCC(=O)c2ccc(C)cc2)cc1,/,63*,16*,-1%,-10%,-8%
O=C(COc1ccc(/C=N/NC(=O)C(=O)N2CCCCC2)cc1)Nc1ccccc1Cl,/,20,20,2%,22%,-3%
C[C@@H]1O[C@@H](O)[C@@H](O)[C@H](O)[C@H]1O,-3%,/,/,/,/,/
C[n+]1cc[nH]c1SCC(=O)c1ccc(Cl)cc1,4%,63,31*,-1%,0%,47%

# Bioassay records as filed in PubChem BioAssay.
